Reference: PubChem BioAssay AID1159580 (chemical genetic matrix, 2015)
Values joined by “and” are separate entries in the source; they are usually repeats but may differ in a detail not shown here. Equal values may be shown once. Hit rate of the full screen: of about 5,500 compounds, about 2,000 (36%) were called active. Inconclusive results (about 18%) are left out. No stated cut-off is given here; in the data, active means normalized growth mostly below about 0.91 (no sharp cut-off); inconclusive means no clear call, values can overlap the other calls; inactive means mostly above about 0.92. The list shows a part of the results.

Experiment: chemical genetic growth profiling, strain panel (AID 1159580);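 further: tested at 20 µM; growth read once vehicle control cultures reached saturation at 30 °C; 1 = growth at the plate median or of vehicle wells; lower values mean less growth of the strain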
Details: S. cerevisiae deletion strains, growth OD

Measured: normalized growth

CC(C)(C)NC[C@@H](O)COc1nsnc1N1CCOCC1
inactive: locus YAL021C, strain ccr4, active compounds read low 1.02 | locus YAL026C, strain drs2, active compounds read low 1.01 | locus YAL030W, strain snc1, active compounds read low 1.02 | locus YBL061C, strain skt5, active compounds read low 1.01 | locus YBR009C, strain hhf1, active compounds read low 1.01 | locus YBR021W, strain FUR4, active compounds read low 1 | locus YBR023C, strain chs3, active compounds read low 1 | locus YBR171W, strain sec66, active compounds read low 1.03 | locus YBR229C, strain ROT2, active compounds read low 0.977 | locus YBR231C, strain swc5, active compounds read low 1.02 | locus YBR279W, strain paf1, active compounds read low 1.01 | locus YCL011C, strain gbp2, active compounds read low 1.02 | locus YCL016C, strain dcc1, active compounds read low 1.01 | locus YCL029C, strain bik1, active compounds read low 0.978 | locus YCL069W, strain vba3, active compounds read low 1.01 | locus YCR088W, strain abp1, active compounds read low 1.02 | locus YDL005C, strain med2, active compounds read low 1.02 | locus YDL035C, strain GPR1, active compounds read low 1.02 | locus YDL040C, strain nat1, active compounds read low 1.01 | locus YDL074C, strain BRE1, active compounds read low 0.985 | locus YDL101C, strain DUN1, active compounds read low 0.99 | locus YDL185W, strain tfp1, active compounds read low 0.977 | locus YDL192W, strain arf1, active compounds read low 0.994 | locus YDR001C, strain nth1, active compounds read low 1.01 | locus YDR069C, strain doa4, active compounds read low 1.01 | locus YDR101C, strain arx1, active compounds read low 0.95 | locus YDR137W, strain rgp1, active compounds read low 1.02 | locus YDR150W, strain NUM1, active compounds read low 0.99 | locus YDR159W, strain sac3, active compounds read low 1 | locus YDR162C, strain NBP2, active compounds read low 1.02 | locus YDR195W, strain ref2 1.03 | locus YDR297W, strain sur2, active compounds read low 1.02 | locus YDR318W, strain mcm21, active compounds read low 1 | locus YDR334W, strain swr1, active compounds read low 1.02 | locus YDR335W, strain msn5, active compounds read low 1.02 | locus YDR388W, active compounds read low 0.99 | locus YDR392W, strain spt3, active compounds read low 0.973 | locus YDR502C, strain sam2, active compounds read low 0.994 | locus YEL003W, strain gim4, active compounds read low 1.02 | locus YEL037C, strain rad23, active compounds read low 1.01 | locus YEL061C, strain CIN8 (second series), active compounds read low 1.02 | locus YEL061C, strain CIN8, active compounds read low 0.996 | locus YER015W, strain faa2, active compounds read low 1 | locus YER016W, strain bim1, active compounds read low 0.994 | locus YER110C, active compounds read low 0.974 | locus YER111C, strain swi4, active compounds read low 1.02 | locus YER155C, strain BEM2 (second series), active compounds read low 1.01 | locus YER155C, strain BEM2, active compounds read low 0.987 | locus YER167W, strain BCK2, active compounds read low 0.986 | locus YFR010W, strain ubp6, active compounds read low 1.02 | locus YGL078C, strain dbp3, active compounds read low 1 | locus YGL086W, strain mad1, active compounds read low 0.966 | locus YGL167C, strain pmr1, active compounds read low 1.02 | locus YGL173C, strain kem1, active compounds read low 1.02 | locus YGL227W, strain vid30, active compounds read low 1.01 | locus YGL240W, strain doc1, active compounds read low 1.02 | locus YGL248W, strain PDE1, active compounds read low 1 | locus YGL253W, strain hxk2, active compounds read low 1.02 | locus YGR078C, strain PAC10, active compounds read low 1 | locus YGR135W, strain pre9, active compounds read low 1 | locus YGR252W, strain gcn5, active compounds read low 1.08 | locus YHR013C, strain ard1, active compounds read low 1.02 | locus YHR027C, strain rpn1, active compounds read low 1.01 | locus YHR030C, strain SLT2, active compounds read low 0.997 and 0.975 | locus YHR079C, strain IRE1 (second series), active compounds read low 0.983 | locus YHR079C, strain IRE1, active compounds read low 0.973 | locus YHR094C, strain hxt1, active compounds read low 0.974 | locus YHR129C, strain ARP1, active compounds read low 1 | locus YHR142W, strain chs7, active compounds read low 1.03 | locus YHR200W, strain rpn10, active compounds read low 1 | locus YIL066C, strain RNR3, active compounds read low 0.985 | locus YIL073C, strain SPO22, active compounds read low 1.01 | locus YIL125W, strain kgd1, active compounds read low 0.981 | locus YIR030C, strain dcg1, active compounds read low 1 | locus YJL092W, strain hpr5, active compounds read low 1.01 | locus YJL095W, strain BCK1 (second series), active compounds read low 1.02 | locus YJL095W, strain BCK1, active compounds read low 1.01 and 0.975 | locus YJL115W, strain asf1, active compounds read low 1.01 | locus YJL129C, strain trk1, active compounds read low 1.02 | locus YJL134W, strain LCB3, active compounds read low 0.985 | locus YJL154C, strain vps35, active compounds read low 1.02 | locus YJL164C, strain tpk1, active compounds read low 1.01 | locus YJL166W, strain qcr8, active compounds read low 1.01 | locus YJL168C, strain set2, active compounds read low 0.984 | locus YJL187C, strain SWE1 (second series), active compounds read low 0.99 | locus YJL187C, strain SWE1, active compounds read low 1.02 | locus YJR043C, strain POL32, active compounds read low 1.03 | locus YJR066W, strain TOR1, active compounds read low 0.929
